From PubChem
Pf growth 48h = P. falciparum growth inhibition at 48 hours (one generation) | P. falciparum luciferase growth in erythrocytes, 48 h | 5.9% of 310,000 active | Potency, µM (titrated, usually from 28.7 µM), usual class: inhibitors
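In quantitative HTS format, infected erythrocytes bearing luciferase-reporter parasites were treated for a single generation at 37 C. Luminescence after adding detection reagent served as the growth measure.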
CHX counter = affects cycloheximide protein synthesis inhibition readout, counter-screen | cell reporter, cycloheximide protein synthesis inhibition counterscreen | max response, % | 12% of 300,000 active; in the data active = max response mostly above about 13%, no sharp cut-off; inactive = mostly below about 14%; note: read at 38.3 µM for the half of the compounds with a filed dose
AMA1 RON2 block = inhibitors of Plasmodium falciparum AMA1-RON2 interaction; AlphaScreen AMA1-biotinylated RON2 peptide binding; Potency, µM (doses to about 58.2 µM), usual class: inhibitors; 0.2% of 360,000 active; AID 720542; note: nearly all actives have a fitted effect of over 45% in size
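AMA1 (3D7) with his tag at 25 nM final met compounds first, then biotinylated RON2 peptide at 25 nM; detection used donor plus acceptor beads, 10 µg/mL apiece, read by AlphaScreen after 30 min at room temperature.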
Pf growth 96h = inhibits malaria parasite growth, 96 h; Potency, µM (highest dose often 28.7 µM), most hits filed as inhibitors; P. falciparum luciferase reporter growth, 96 h; 6.9% of 320,000 active
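Plates of compound plus infected erythrocytes (2% hematocrit, 0.05% parasitemia final) incubate 96 hours, 37 C, 5% CO2. Detection reagent added; reduced luminescence from the parasites' luciferase reporter flags inhibition.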
HCV inhibitor = blocks hepatitis C virus; AID 651820; Potency, µM (titrated, usually from 41.8 µM), usual class: inhibitors; Huh7.5.1 HCVcc-Cre infection, luciferase reporter, 44 h; 3.4% of 340,000 active
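Antiviral activity was scored by luciferase reporter output from cells infected with HCVcc-Cre (~0.5 moi) in presence of compound, 44 h infection period, cells seeded 1,000/well 4 h prior.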
Shiga toxin inh = blocks Shiga toxin action in Vero cells; inhibition, % at 38.7 µM; 9.2% of 290,000 active; Vero cells, Shiga toxin protein synthesis inhibition reporter; in the data active = inhibition mostly above about 28%, no sharp cut-off; inactive = mostly below about 43%
Each line names hits and unclear results; the compound was inactive in the other large screens; ! = repeats disagree. Compounds with a hit are over-represented: about 21% of the library has one in this group of screens. Unless noted, calls come from the whole dose curve; as a rule, active = well fitted curve in the direction sought with a large enough effect; inconclusive = small, poorly fitted or top-dose-only effect, or another doubt; inactive = no such curve, though single readings can be large; an effect the other way counts as inactive or inconclusive.

C=CC[C@H](CC(=O)N(CCO)Cc1ccccc1)C(=O)N[C@H](COC(=O)[C@@H](CC=C)CC(=O)OC(C)(C)C)c1ccccc1	HCV inhibitor inconclusive (no result: Pf growth 48h, CHX counter, Pf growth 96h, Shiga toxin inh)
Cc1ccc(C(=O)Nc2scc(-c3ccccc3)c2C(=O)O)o1	CHX counter 14.3
CCn1nnc2cc(C(=O)Nc3cccc(S(=O)(=O)N(C)C)c3)ccc21	Pf growth 48h inconclusive, Pf growth 96h inconclusive, HCV inhibitor inconclusive (no result: CHX counter, Shiga toxin inh)
Cc1cccc(NCc2cccc3ccccc23)n1	CHX counter 41.1, Pf growth 96h inconclusive
Cc1cc(/C=C(\C#N)C(=O)NCc2ccco2)c(C)n1-c1cccnc1	CHX counter 38, HCV inhibitor inconclusive, Shiga toxin inh 72
Cc1ccc(C)c(NC(=S)NC(NC(=O)Cc2ccccc2)C(Cl)(Cl)Cl)c1 (stereo not drawn)	Pf growth 48h inconclusive, HCV inhibitor inconclusive (no result: Pf growth 96h)
Cc1nc2cc(-c3ccc(Cl)cc3)nn2c(C)c1CCC(=O)NC(C)c1ccc2c(c1)OCCO2 (stereo not drawn)	Pf growth 48h inconclusive, Pf growth 96h inconclusive, HCV inhibitor inconclusive
COc1ccc(CN2CCC2(C)C(=O)NCCc2c[nH]c3ccccc23)c2ccccc12 (stereo not drawn)	none (no result: Pf growth 48h, CHX counter, Pf growth 96h, HCV inhibitor, Shiga toxin inh)
Cc1c(OCC(=O)NC2CC(C)(C)NC(C)(C)C2)ccc2c3c(c(=O)oc12)CCC3	Pf growth 48h inconclusive, Pf growth 96h inconclusive, HCV inhibitor inconclusive
COC(=O)Cn1c(C(=O)N2CCCC2)cc2c1C[C@H]1CN(C(=O)c3ccccc3)[C@@](Cc3ccc(F)cc3)(C(=O)OC)[C@@H]21	Pf growth 48h 5.2µM, Pf growth 96h 8.3µM
COc1ccc(NS(=O)(=O)c2ccc(NC(=O)c3ccc(Br)cc3)cc2)nn1	none
CC(C)(C)c1ccc(C(=O)NC(=S)NCC2CCCO2)cc1 (stereo not drawn)	Pf growth 48h inconclusive, CHX counter 17, Shiga toxin inh 148
Cc1ccc(/C=C/C(=O)c2cc(Br)ccc2OC(=O)c2ccco2)cc1	Pf growth 48h 13µM, CHX counter 24, Pf growth 96h inconclusive, HCV inhibitor inconclusive, Shiga toxin inh 49
COc1ccc(-c2[nH]c(-c3ccccc3)nc2SCC(=O)Nc2nccs2)cc1	Pf growth 96h inconclusive, HCV inhibitor 14.1µM
C/C(=N\NC(=O)C(C)Sc1ccccc1)C(C)(C)C (stereo not drawn)	AMA1 RON2 block inconclusive
Fc1ccc(-c2[nH]ncc2CN(CC2CCC2)CC2CCCO2)c(F)c1 (stereo not drawn)	Pf growth 96h inconclusive
CC(C)(C)NC(=O)C(c1ccc(F)cc1)N(Cc1ccco1)C(=O)Cn1nnc(-c2cccs2)n1 (stereo not drawn)	Pf growth 48h 5.9µM, Pf growth 96h inconclusive, HCV inhibitor inconclusive
COc1cc(NC(=S)N2CCN(S(=O)(=O)c3ccc(F)cc3)CC2)cc(OC)c1	Pf growth 48h 2.3µM
Cc1cccc(-n2c(C)cc(C=C(C#N)C#N)c2C)c1	Pf growth 96h inconclusive
NC(CCc1ccccc1)c1csc(Nc2ccccn2)n1 (stereo not drawn)	none (no result: Pf growth 48h, CHX counter, Pf growth 96h, HCV inhibitor, Shiga toxin inh)
N=c1c2c(-c3ccccc3)c(-c3ccccc3)n(Cc3ccco3)c2ncn1CCN1CCOCC1	Pf growth 48h inconclusive, HCV inhibitor inconclusive
Cc1ccc(N(C(=O)Cn2nnc(-c3ccc(F)cc3)n2)C(CC(C)C)C(=O)NCC2CCCO2)cc1 (stereo not drawn)	Pf growth 48h 13µM, Pf growth 96h inconclusive
COc1ccc(-c2csc(N(Cc3ccco3)C(=O)c3cccs3)n2)cc1	Pf growth 48h inconclusive, CHX counter 22, Pf growth 96h 6.6µM, HCV inhibitor inconclusive, Shiga toxin inh 57
O=C(COC(=O)c1ccccn1)Nc1cccnc1Cl	none (no result: CHX counter, Shiga toxin inh)
CC(=O)N/C(=N\c1nc(C)cc(C)n1)Nc1ccc2ccccc2c1	CHX counter 39.5, Shiga toxin inh 125.3
CCOC(=O)N/N=C/c1ccccc1F	CHX counter 33, Shiga toxin inh 83
CCOC(=O)C1=C(C)Nc2nc(SCC(=O)OC)nn2C1c1cc(F)cc(F)c1 (stereo not drawn)	Pf growth 48h inconclusive, Pf growth 96h inconclusive
CCN(C(=O)COC(=O)c1ccccc1NCCO)c1cccc2ccccc12	Pf growth 48h inconclusive, Pf growth 96h 10µM, HCV inhibitor inconclusive (no result: CHX counter, Shiga toxin inh)
CC(C)(C)c1nnc(NC(=O)C2CC(=O)N(CCc3ccc(F)cc3)C2)s1 (stereo not drawn)	none
COc1ccc(CNC(=O)C(c2ccc(C)o2)N(Cc2cccs2)C(=O)Cc2cccs2)cc1 (stereo not drawn)	Pf growth 48h 15µM, HCV inhibitor 11µM
COc1ccccc1C1CCCN1Cc1nc(-c2cc3c(cc2Cl)OCO3)oc1C (stereo not drawn)	Pf growth 48h 9.3µM
Cc1cc(Nc2ccc(C)c(C)c2)c2ccccc2n1	Pf growth 48h inconclusive, Pf growth 96h inconclusive, HCV inhibitor inconclusive
O=C(C1=C[C@@H](c2ccc3c(c2)OCO3)C[C@@H](OCCCCO)O1)N1CCN(Cc2ccc3c(c2)OCO3)CC1	Pf growth 48h inconclusive, Pf growth 96h 10µM, HCV inhibitor 0.56µM
